According to PubChem BioAssay (NCATS):
Active and inactive are the calls of the source. The call rests on the fitted dose curve; in most records, active means well fitted curve in the direction sought with a large enough effect; inconclusive means small, poorly fitted or top-dose-only effect, or another doubt; inactive means no such curve, though single readings can be large or run the other way.

Biological target: Alpha-galactosidase (Coffea arabica) (UniProt Q42656)
Experiment: Counterscreen for Glucocerebrosidase Inhibitors: qHTS Assay for Coffee Bean alpha-Galactosidase at pH 4.5 (AID 957)
Details: purified coffee bean alpha-galactosidase, fluorogenic substrate; series mostly up to 76.9 µM
Summary of the method: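 Green coffee bean enzyme (2 nM final) was incubated with compounds (0.7 nM to 77 uM) and 4-methylumbelliferyl alpha-D-galactopyranoside (80 uM final) in 50 mM citric acid, 0.005% Tween-20, pH 4.5, 20 min at room temperature; AC50 from Hill fits.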

Chain of Alpha-galactosidase (Coffea arabica) (Q42656 whole entry, looked up): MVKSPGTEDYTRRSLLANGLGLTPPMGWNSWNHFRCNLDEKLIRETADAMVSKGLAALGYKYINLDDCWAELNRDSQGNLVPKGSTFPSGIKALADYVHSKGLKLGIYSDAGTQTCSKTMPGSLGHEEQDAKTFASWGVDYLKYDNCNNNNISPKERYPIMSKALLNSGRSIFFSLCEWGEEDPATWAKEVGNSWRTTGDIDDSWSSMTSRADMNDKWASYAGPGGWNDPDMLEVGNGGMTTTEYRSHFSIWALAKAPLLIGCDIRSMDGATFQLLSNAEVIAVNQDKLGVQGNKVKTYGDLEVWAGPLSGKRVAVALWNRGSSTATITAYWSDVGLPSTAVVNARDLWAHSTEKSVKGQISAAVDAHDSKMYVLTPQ

**Q.** Which outcome does the source give for `CCN(CC)CCOC(=O)c1ccc(N)cc1` here?
**A.** Its outcome is “inactive”.

**Q.** Which outcome does the source give for `O=C(O)CN(CCN(CC(=O)O)CC(=O)O)CCN(CC(=O)O)CC(=O)O` here?
**A.** The outcome was “inactive”.

**Q.** With `CC(=O)N1CCN(c2ccc(OC[C@H]3CO[C@](Cn4ccnc4)(c4ccc(Cl)cc4Cl)O3)cc2)CC1` as the molecule, how does the outcome read?
**A.** The outcome was “inactive”.

**Q.** For `NC(=O)N1c2ccccc2C=Cc2ccccc21`, which outcome is on record?
**A.** Its outcome is “inactive”.

**Q.** `CCCCC/C=C\C/C=C\C/C=C\C/C=C\CCCC(=O)NCC(=O)O` was tested. Which outcome did it give?
**A.** The outcome was “inactive”.

**Q.** Which outcome does the source give for `CCN(CC)CCNC(=O)c1cc(S(C)(=O)=O)ccc1OC` here?
**A.** Its outcome is “inactive”.

**Q.** With `COc1ccc2[nH]cc(CCNC(C)=O)c2c1` as the molecule, how does the outcome read?
**A.** Its outcome is “inactive”.

**Q.** For `CCO/C([O-])=N/c1c[n+](N2CCOCC2)no1`, which outcome is on record?
**A.** The outcome was “inactive”.

**Q.** `Cc1scc2c1N(C(=O)CN1CCN(C)CC1)c1ccccc1NC2=O` was tested. Which outcome did it give?
**A.** The outcome was “inactive”.

**Q.** For `C[C@H](CS)C(=O)N1CCC[C@H]1C(=O)O`, which outcome is on record?
**A.** Its outcome is “inactive”.

**Q.** With `FC(F)(F)c1ccccc1-n1ccnc1` as the molecule, how does the outcome read?
**A.** The outcome was “inactive”.

**Q.** With `CC(=O)O[C@H]1C(=O)[C@@]2(C)[C@H]([C@H](OC(=O)c3ccccc3)[C@]3(O)C[C@H](OC(=O)[C@H](O)[C@@H](NC(=O)c4ccccc4)c4ccccc4)C(C)=C1C3(C)C)[C@]1(OC(C)=O)CO[C@@H]1C[C@@H]2O` as the molecule, how does the outcome read?
**A.** The outcome was “inactive”.

**Q.** With `CN(C)CCOC(=O)COc1ccc(Cl)cc1` as the molecule, how does the outcome read?
**A.** Its outcome is “inactive”.

**Q.** For `CN1[C@@H]2CC[C@H]1CC(OC(c1ccccc1)c1ccccc1)C2` (some centres undefined), which outcome is on record?
**A.** The outcome was “inactive”.

**Q.** Which outcome does the source give for `CN1C(C(=O)Nc2ccccn2)=C(O)c2ccccc2S1(=O)=O` here?
**A.** The outcome was “inactive”.

**Q.** With `CC(C)NNC(=O)c1ccncc1` as the molecule, how does the outcome read?
**A.** Its outcome is “inactive”.

**Q.** How did the outcome turn out when `Nc1cc(=O)[nH]c(N)n1` was run?
**A.** Its outcome is “inactive”.

**Q.** Which outcome does the source give for `CCn1nc(C(=O)O)c(=O)c2cc3c(cc21)OCO3` here?
**A.** The outcome was “inactive”.

**Q.** `CC(=O)c1ccc(S(=O)(=O)NC(=O)NC2CCCCC2)cc1` was tested. Which outcome did it give?
**A.** The outcome was “inactive”.

**Q.** With `NC(N)=NC(=O)Cc1c(Cl)cccc1Cl` as the molecule, how does the outcome read?
**A.** The outcome was “inactive”.

**Q.** `O=C(O)CCCCCCCC(=O)O` was tested. Which outcome did it give?
**A.** The outcome was “inactive”.

**Q.** `Cc1cnc(NC(=O)C2=C(O)c3ccccc3S(=O)(=O)N2C)s1` was tested. Which outcome did it give?
**A.** The outcome was “inactive”.

**Q.** `Nc1nc2ccc(OC(F)(F)F)cc2s1` was tested. Which outcome did it give?
**A.** Its outcome is “inactive”.

**Q.** Which outcome does the source give for `CN1CCN(CC(=O)N2c3ccccc3C(=O)Nc3cccnc32)CC1` here?
**A.** Its outcome is “inactive”.

**Q.** With `Cc1ccc(Cl)c(Nc2ccccc2C(=O)O)c1Cl` as the molecule, how does the outcome read?
**A.** Its outcome is “inactive”.

**Q.** With `CCOC(=O)c1cnc2c(cnn2CC)c1NN=C(C)C` as the molecule, how does the outcome read?
**A.** The outcome was “inactive”.

**Q.** With `CNCCC=C1c2ccccc2CCc2ccccc21` as the molecule, how does the outcome read?
**A.** The outcome was “inactive”.

**Q.** For `CN1CCC[C@@H]1c1cccnc1`, which outcome is on record?
**A.** The outcome was “inactive”.

**Q.** For `C[N+](C)(C)CCCCCC[N+](C)(C)C`, which outcome is on record?
**A.** The outcome was “inactive”.
